# Calls of active or inactive are those of the source. Unless noted, how the calls were made is not given here.
# Tests used:
# [1] = HepG2 liver cancer cell viability effects, profiling panel, resazurin fluorescence, 24 h, PK04 Diversity Set (AID 1172); details: higher = more signal
# [2] = basal S. cerevisiae growth modulation, no modifier, primary screen, OD600, strain BY4716, 24 h, basal condition (AID 1173); details: OD600, 24 h, higher = more signal, called active from +8 up or from −8 down
# [3] = MM1S myeloma cell viability, profiling panel, resazurin fluorescence, basal, 24 h, PK04 Diversity Set (AID 1174); details: higher = more signal, called active from +8 up or from −8 down;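 further: MM1S multiple myeloma cell line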
# [4] = target: Dihydroorotate dehydrogenase (quinone), mitochondrial (Plasmodium falciparum (isolate 3D7)) (UniProt Q08210); assay: PfDHODH enzyme inhibitors, primary screen, biochemical, C-terminal His tag, absorbance 600 nm (AID 1175); details: DCIP absorbance 600 nm, higher = more signal, called active from +8 up or from −8 down;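 further: recombinant parasite enzyme with a five histidine tag at its C terminus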
# [5] = P. aeruginosa biofilm formation inhibitors, primary screen, strain PAO1, LB-PBS medium, absorbance 600 nm (AID 1176); details: P. aeruginosa PAO1 growth/biofilm, A600, 12 h; higher = more signal
# [6] = S. cerevisiae RM11-1a growth modifiers, primary screen, strain RM11-1a, OD600, basal, 24 h (AID 1177); details: OD600, 24 h, higher = more signal, called active from +8 up or from −8 down;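 further: cultures grown under basal conditions with no added stressor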
# [7] = E. coli acrAB mutant growth effects, primary screen, E. coli filamentation inducers, strain DRC39, OD650, 24 h (AID 1178); details: higher = more signal, called active from +8 up or from −8 down;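 further: growth measured as culture turbidity by optical density at 650 nm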
# [8] = E. coli acrAB mutant growth effects, primary screen, E. coli filamentation inducers, strain DRC39, OD650, 48 h (AID 1179);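 further: screen aims at cell division blockers that make cells filament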; details: E. coli DRC39 delta-acrAB growth, higher = more signal, called active from +8 up or from −8 down
# [9] = RPMI8226 myeloma cell viability, profiling panel, resazurin fluorescence, basal, 24 h, PK04 Diversity Set (AID 1180); details: higher = more signal;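 further: RPMI8826 multiple myeloma cell line at 5000 cells per well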
# [10] = target: E3 ubiquitin-protein ligase XIAP (Homo sapiens) (UniProt P98170); assay: XIAP binders, primary screen, biophysical, small-molecule microarray, fluorescence 635 nm (AID 1181); details: small-molecule microarray binding, higher = more signal;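 further: score merges 667 nm emission and signal to noise over triplicate slides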
# [11] = tested on: XIP peptide (Xip251-270) binding; assay: small-molecule binders of XIP peptide, primary screen, biochemical, small-molecule microarray, fluorescence 635/667 nm, 0.1 µg/mL protein (AID 1182); details: fluorescent protein binding, 635 nm, higher = more signal, called active from +8 up or from −8 down
# [12] = tested on: XIP peptide (Xip251-270); assay: small-molecule binders of XIP peptide, primary screen, biochemical, small-molecule microarray, fluorescence 635/667 nm, 0.5 µg/mL protein (AID 1183); details: small-molecule microarray binding, fluorescence 635 nm; higher = more signal
# [13] = Plasmodium falciparum growth inhibition, primary screen, strain 3D7, DAPI fluorescence, 100 nL (AID 1184);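 further: parasites grown inside human red blood cells in medium with human serum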; details: P. falciparum 3D7 growth, 3 d, higher = more signal
# [14] = target: Homeobox protein Hox-A13 (Mus musculus) (UniProt Q62424); assay: inhibitors of HoxA13-DNA binding, primary screen, biochemical, fluorescence polarization, labeled oligonucleotide (AID 1185); details: 15 min, higher = more signal, called active from +8 up or from −8 down
# [15] = inhibitors of hydroxyurea-induced Chk1 phosphorylation, primary screen, imaging, HeLa, phospho-Chk1 antibody, percent positive cells (AID 1186); details: hydroxyurea-induced phospho-Chk1 immunofluorescence imaging, higher = more signal
# [16] = inhibitors of hydroxyurea-induced Chk1 phosphorylation, primary screen, imaging, HeLa, phospho-Chk1 nuclear intensity (AID 1187); details: hydroxyurea-induced phospho-Chk1 immunofluorescence imaging, higher = more signal
# Dihydroorotate dehydrogenase (quinone), mitochondrial (Plasmodium falciparum (isolate 3D7)), sequence (Q08210 whole entry, looked up): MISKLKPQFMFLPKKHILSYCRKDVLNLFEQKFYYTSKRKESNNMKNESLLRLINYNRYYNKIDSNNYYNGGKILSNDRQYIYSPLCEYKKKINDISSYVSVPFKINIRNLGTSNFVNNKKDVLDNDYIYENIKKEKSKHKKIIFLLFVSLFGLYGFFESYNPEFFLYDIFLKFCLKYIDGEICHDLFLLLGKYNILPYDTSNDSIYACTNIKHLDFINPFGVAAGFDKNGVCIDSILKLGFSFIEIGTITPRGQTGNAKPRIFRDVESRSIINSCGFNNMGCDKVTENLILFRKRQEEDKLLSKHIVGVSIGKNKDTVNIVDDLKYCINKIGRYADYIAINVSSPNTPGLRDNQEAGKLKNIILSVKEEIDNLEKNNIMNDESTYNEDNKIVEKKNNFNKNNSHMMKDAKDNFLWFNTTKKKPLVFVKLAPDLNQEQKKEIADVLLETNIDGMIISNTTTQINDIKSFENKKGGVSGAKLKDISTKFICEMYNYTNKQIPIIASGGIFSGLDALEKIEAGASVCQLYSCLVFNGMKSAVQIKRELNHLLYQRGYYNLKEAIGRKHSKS
# E3 ubiquitin-protein ligase XIAP (Homo sapiens), sequence (P98170 whole entry, looked up): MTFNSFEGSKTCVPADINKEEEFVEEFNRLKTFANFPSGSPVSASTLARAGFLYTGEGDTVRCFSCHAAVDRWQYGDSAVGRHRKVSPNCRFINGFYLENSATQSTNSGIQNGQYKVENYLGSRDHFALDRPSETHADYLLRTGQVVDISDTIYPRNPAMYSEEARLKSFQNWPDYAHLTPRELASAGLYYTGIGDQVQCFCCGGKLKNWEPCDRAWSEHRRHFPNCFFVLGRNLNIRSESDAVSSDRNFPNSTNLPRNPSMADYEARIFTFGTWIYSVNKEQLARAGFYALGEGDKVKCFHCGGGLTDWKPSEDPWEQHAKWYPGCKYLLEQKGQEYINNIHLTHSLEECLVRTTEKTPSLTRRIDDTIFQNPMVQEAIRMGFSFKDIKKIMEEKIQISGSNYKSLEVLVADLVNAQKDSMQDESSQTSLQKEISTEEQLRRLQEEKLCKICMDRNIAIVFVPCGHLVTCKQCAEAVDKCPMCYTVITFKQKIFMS
# Homeobox protein Hox-A13 (Mus musculus), sequence (Q62424 whole entry, looked up): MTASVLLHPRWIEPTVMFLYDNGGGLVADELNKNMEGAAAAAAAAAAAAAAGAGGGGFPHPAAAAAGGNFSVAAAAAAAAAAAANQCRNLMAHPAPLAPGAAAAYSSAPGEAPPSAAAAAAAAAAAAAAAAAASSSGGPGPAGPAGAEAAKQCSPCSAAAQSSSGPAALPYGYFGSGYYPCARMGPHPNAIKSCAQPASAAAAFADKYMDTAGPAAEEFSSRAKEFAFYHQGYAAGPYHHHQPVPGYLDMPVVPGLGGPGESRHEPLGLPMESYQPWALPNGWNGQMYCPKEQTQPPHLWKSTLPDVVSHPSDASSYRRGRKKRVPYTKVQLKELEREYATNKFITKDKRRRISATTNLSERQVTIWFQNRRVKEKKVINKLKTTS
compound,measurement,setting,value
Cc1ccc(C(C)CC(O)C2C=CC3C(=O)N(c4ccccc4)C(=O)C3N2Nc2ccc([N+](=O)[O-])cc2)o1 (centres undefined),z-score,[1],0.836
same,z-score,[2],0.124 (inactive)
same,z-score,[3],-0.171 (inactive)
same,composite z-score,[4],-0.071 (inactive)
same,z-score,[5],1.14 (inactive)
same,z-score,[6],0.315 (inactive)
same,z-score,[7],-0.975 (inactive)
same,z-score,[8],0.178 (inactive)
same,z-score,[9],0.263
same,composite z-score,[10],0.152
same,composite z-score,[11],0.099 (inactive)
same,composite z-score,[12],0.839
same,z-score,[13],-1.1
same,z-score,[14],-3.75 (inactive)
same,z-score,[15],0.161 (inactive)
same,z-score,[16],0.568 (inactive)
COC(=O)[C@@]1(Cc2ccc(OC)cc2)[C@H]2c3cc(C(=O)N(C)C)n(Cc4cccc5ccccc45)c3C[C@H]2CN1C(=O)c1ccccc1,z-score,[1],-1.75
same,z-score,[2],0.897 (inactive)
same,z-score,[3],-2.01 (inactive)
same,composite z-score,[4],-3.49 (inactive)
same,z-score,[5],2.31 (inactive)
same,z-score,[6],0.872 (inactive)
same,z-score,[7],-0.353 (inactive)
same,z-score,[8],-0.999 (inactive)
same,z-score,[9],-2.66
same,composite z-score,[10],0.101
same,composite z-score,[11],0.237 (inactive)
same,composite z-score,[12],0.822
same,z-score,[13],-1.61
same,z-score,[14],-4.2 (inactive)
same,z-score,[15],0.0329 (inactive)
same,z-score,[16],-0.19 (inactive)
CCCCCN1CC=CC23O[C@@H]4/C=C\CCCOC(=O)C4[C@H]2C(=O)N(C(CO)C(C)C)[C@@H]3C1=O (some centres undefined),z-score,[1],1.05
same,z-score,[2],0.367 (inactive)
same,z-score,[3],0.641 (inactive)
same,composite z-score,[4],-2.08 (inactive)
same,z-score,[5],-0.124 (inactive)
same,z-score,[6],0.226 (inactive)
same,z-score,[7],0.299 (inactive)
same,z-score,[8],0.0539 (inactive)
same,z-score,[9],0.574
same,composite z-score,[10],0.177
same,composite z-score,[11],-0.0186 (inactive)
same,composite z-score,[12],0.0798
same,z-score,[13],0.609
same,z-score,[14],-4.65 (inactive)
same,z-score,[15],-0.609 (inactive)
same,z-score,[16],-0.33 (inactive)
C=C(COC)/C(=C/C[C@@H](OC(C)=O)c1ccc(OCCO)cc1)c1cc(C(=O)OC)ccc1OC,z-score,[1],0.453
same,z-score,[2],0.166 (inactive)
same,z-score,[3],-0.252 (inactive)
same,composite z-score,[4],-0.72 (inactive)
same,z-score,[5],0.862 (inactive)
same,z-score,[6],0.303 (inactive)
same,z-score,[7],0.193 (inactive)
same,z-score,[8],0.0514 (inactive)
same,z-score,[9],-0.395
same,composite z-score,[10],-0.353
same,composite z-score,[11],2.57 (inactive)
same,composite z-score,[12],0.762
same,z-score,[13],-3.06
same,z-score,[14],-4.45 (inactive)
same,z-score,[15],-0.307 (inactive)
same,z-score,[16],-0.333 (inactive)
O=C(NCc1ccccc1)[C@@H]1c2ccccc2C(=O)N(CC23CC4CC(CC(C4)C2)C3)[C@H]1c1ccc(CO)cc1,z-score,[1],-0.511
same,z-score,[2],-0.092 (inactive)
same,z-score,[3],-1.12 (inactive)
same,composite z-score,[4],-0.139 (inactive)
same,z-score,[5],-0.245 (inactive)
same,z-score,[6],0.0739 (inactive)
same,z-score,[7],-0.142 (inactive)
same,z-score,[8],-0.179 (inactive)
same,z-score,[9],-0.195
same,composite z-score,[10],0.0623
same,composite z-score,[11],0.149 (inactive)
same,composite z-score,[12],0.794
same,z-score,[13],-1.76
same,z-score,[14],-3.43 (inactive)
same,z-score,[15],-0.221 (inactive)
same,z-score,[16],-0.338 (inactive)
CCCCCCC#C[Si](O[C@H](c1ccccc1)c1cn([C@H](CO)Cc2ccccc2)nn1)(C(C)C)C(C)C,z-score,[1],1.13
same,z-score,[2],-1.93 (inactive)
same,z-score,[3],0.389 (inactive)
same,composite z-score,[4],-3.69 (inactive)
same,z-score,[5],0.395 (inactive)
same,z-score,[6],-0.297 (inactive)
same,z-score,[7],0.953 (inactive)
same,z-score,[8],1.57 (inactive)
same,z-score,[9],0.881
same,composite z-score,[10],-0.157
same,composite z-score,[11],0.207 (inactive)
same,composite z-score,[12],0.0718
same,z-score,[13],0.221
same,z-score,[14],-1.34 (inactive)
same,z-score,[15],-0.653 (inactive)
same,z-score,[16],-0.496 (inactive)
CCOC(=O)C[C@H]1[C@H](OC(=O)c2cc3ccccc3oc2=O)[C@@H](NC(=O)C2CCCCC2)c2cc(OCCCO)ccc2N1C(=O)c1ccccc1,z-score,[1],-0.687
same,z-score,[2],-0.797 (inactive)
same,z-score,[3],0.0797 (inactive)
same,composite z-score,[4],-2.85 (inactive)
same,z-score,[5],-0.259 (inactive)
same,z-score,[6],-0.403 (inactive)
same,z-score,[7],1.65 (inactive)
same,z-score,[8],0.612 (inactive)
same,z-score,[9],0.285
same,composite z-score,[10],-0.214
same,composite z-score,[11],-0.194 (inactive)
same,composite z-score,[12],0.327
same,z-score,[13],-1.73
same,z-score,[14],-3.06 (inactive)
same,z-score,[15],0.895 (inactive)
same,z-score,[16],1.11 (inactive)
C=C(/C(=C/C[C@@H](OC(C)=O)c1ccc(OCCO)cc1)c1cnc2ccccc2c1)C(C)C,z-score,[1],1.22
same,z-score,[2],-2.05 (inactive)
same,z-score,[3],-0.318 (inactive)
same,composite z-score,[4],-7.29 (inactive)
same,z-score,[5],-0.165 (inactive)
same,z-score,[6],-1.87 (inactive)
same,z-score,[7],1.58 (inactive)
same,z-score,[8],0.79 (inactive)
same,z-score,[9],1.05
same,composite z-score,[10],0.287
same,composite z-score,[11],0.174 (inactive)
same,composite z-score,[12],0.178
same,z-score,[13],-3
same,z-score,[14],-4.09 (inactive)
same,z-score,[15],-1.03 (inactive)
same,z-score,[16],-0.163 (inactive)
COc1cc(OC)c(C(O)C2C=CC3C(=O)NC(=O)C3N2Nc2ccc(Cl)cc2Cl)cc1Br (centres undefined),z-score,[1],-3.99
same,z-score,[2],-14.7 (active)
same,z-score,[3],-2.48 (inactive)
same,composite z-score,[4],-0.0023 (inactive)
same,z-score,[5],0.338 (inactive)
same,z-score,[6],0.695 (inactive)
same,z-score,[7],-0.0795 (inactive)
same,z-score,[8],-1.06 (inactive)
same,z-score,[9],-2.27
same,composite z-score,[10],0.367
same,composite z-score,[11],1.11 (inactive)
same,composite z-score,[12],0.369
same,z-score,[13],-0.0679
same,z-score,[14],-5.65 (inactive)
same,z-score,[15],0.66 (inactive)
same,z-score,[16],0.862 (inactive)
